# Experimental data reported in PubChem BioAssay (NCI).
# This is part of a sample that, as a whole, favours compounds with a hit. Of some 83,000 tested, about 20% had one in any assay.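 Treatment: one concentration, 48 hours, 96-well format. Scoring: percent growth, with anything below 10 considered active.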 Unmarked numbers belong to inactive results. Active and inactive are the calls of the source.
# How the values were obtained:
# Test in all cases: NCI-60 one-dose screen, 48 h (100 = growth as untreated, 0 = no growth, -100 = all killed)
# Conditions in all cases: 10 µM unless noted
# NCI-H23 lung = test system: NCI-H23 lung
# NCI-H226 lung = test system: NCI-H226 lung
# NCI-H322M lung = test system: NCI-H322M lung
# HOP-62 NSCLC = test system: HOP-62 NSCLC
# NCI-H460 lung = test system: NCI-H460 lung
# HOP-92 NSCLC = test system: HOP-92 NSCLC
# NCI-H522 lung = test system: NCI-H522 lung
# A549/ATCC NSCLC = test system: A549/ATCC NSCLC
# 786-0 renal = test system: 786-0 renal
# COLO 205 colon = test system: COLO 205 colon
# DU-145 prostate = test system: DU-145 prostate
# K-562 leukemia = test system: K-562 leukemia
# MALME-3M melanoma = test system: MALME-3M melanoma
# MDA-MB-231 breast = test system: MDA-MB-231 breast
# RXF 393 renal = test system: RXF 393 renal
# SF-268 CNS = test system: SF-268 CNS
# SF-295 CNS = test system: SF-295 CNS
# SF-539 CNS = test system: SF-539 CNS
# UACC-257 melanoma = test system: UACC-257 melanoma
# M14 melanoma = test system: M14 melanoma
Structure (SMILES),growth (NCI-H23 lung),growth (NCI-H226 lung),growth (NCI-H322M lung),growth (HOP-62 NSCLC),growth (NCI-H460 lung),growth (HOP-92 NSCLC),growth (NCI-H522 lung),growth (A549/ATCC NSCLC),growth (786-0 renal),growth (COLO 205 colon),growth (DU-145 prostate),growth (K-562 leukemia),growth (MALME-3M melanoma),growth (MDA-MB-231 breast),growth (RXF 393 renal),growth (SF-268 CNS),growth (SF-295 CNS),growth (SF-539 CNS),growth (UACC-257 melanoma),growth (M14 melanoma)
CCOC(=O)c1nn(CC(O)c2ccccc2)c(NC(=O)Nc2cccc(F)c2)c1C (stereo not given),108%,84.8%,98.9%,104%,96.3%,99.8%,84.7%,87.9%,99.7%,106%,94.4%,92.4%,100%,90%,107%,95.4%,92.2%,102%,86.8%,103%
C=C(CNCCc1ccc(O)cc1)[C@@H]1CC[C@]2(CO)CC[C@]3(C)[C@H](CC[C@@H]4[C@@]5(C)CCC(=O)C(C)(C)[C@@H]5CC[C@]43C)[C@@H]12,65.7%,93.1%,63.2%,84.4%,-48.8% (active),35.1%,29.2%,26.7%,44.7%,-55.6% (active),43.2%,-26.3% (active),-57.3% (active),1.97% (active),26%,45.9%,84.2%,78.8%,-12.8% (active),-76.3% (active)
COc1cccc(/C=C/C(=O)c2cccc(Nc3nc(Nc4ccccc4)nc(Nc4ccccc4)n3)c2)c1,82.2%,94.2%,86.6%,79.2%,91.9%,17.7%,85.6%,68.5%,89%,87.5%,85.5%,59.4%,107%,84.6%,-38.8% (active),95.3%,71.4%,96.5%,114%,89.4%
COc1ccc(C(=O)Cn2c(C(=O)c3ccc(Cl)cc3)nc3ccccc32)cc1,78.3%,87.4%,89.7%,81.8%,86.9%,59.3%,14.8%,68.1%,64.6%,111%,98.3%,45.7%,70.7%,65.5%,14.2%,66.7%,51.8%,91%,70.8%,14.8%
CN1CCN(C(=O)[C@@]2(C)CC[C@]3(C)CC[C@]4(C)C(=CC[C@@H]5[C@@]6(C)CCC(=O)NC(C)(C)[C@@H]6CC[C@]54C)[C@@H]3C2)CC1,61.8%,68.3%,70.7%,62.8%,31.8%,15.9%,74.8%,51.9%,47.9%,7.65% (active),86.7%,16%,19.8%,61.1%,35%,63.1%,90.5%,43.9%,-12.9% (active),0.579% (active)
CC/C=C\C[C@H](O)C/C=C1/C(=O)C=C[C@@H]1C/C=C\CCCC(=O)O,79.9%,83.1%,85.6%,96.9%,64.8%,75.2%,-10.7% (active),75.9%,68.5%,65.4%,60.2%,17.1%,67.5%,56.7%,94.2%,81.3%,96%,59.2%,55.2%,57.8%
Cc1ccc(S(=O)(=O)N2CCC(=O)c3ccccc32)cc1,85%,93.9%,89.3%,80.8%,86.5%,80.8%,84%,102%,93.7%,76.4%,62%,40.2%,84.9%,72.9%,61%,80.2%,86.6%,55.1%,77.8%,62%
